# Data from the antibiotic and cytotoxicity screens of Wong et al. (2023).
# Out of some 39,000 compounds screened, about 3,300 (8.5%) were called active. The list comes from a sample in which actives are over-represented; it also holds similar structures and randomly drawn compounds.
# Test system: HepG2
# Experiment: cytotoxicity call (relative viability < 0.9)
# Settings: 10 µM
row,SMILES,cytotoxicity call
1,O=C(C[C@@H]1CC[C@@H]2[C@H](COC[C@@H](O)CN2S(=O)(=O)c2ccccc2)O1)NCCN1CCCCC1,inactive
2,COCCOC(=O)N1C(=O)[C@@]2(c3ccccc31)[C@H](C(=O)Nc1nc3ccccc3s1)[C@H]1C(=O)O[C@H](c3ccccc3)[C@H](c3ccccc3)N1[C@@H]2c1ccc(OCCO)cc1,inactive
3,O[C@@H]1[C@@H](O)[C@H](OC/C=C/c2ccccc2)O[C@H](CO[C@@H]2OC[C@@H](O)[C@@H](O)[C@@H]2O)[C@H]1O,inactive
4,C[C@H]1CN([C@@H](C)CO)C(=O)Cc2cc(NC(=O)Nc3ccc(C(F)(F)F)cc3)ccc2O[C@@H]1CN(C)Cc1ccc(Oc2ccccc2)cc1,inactive
5,Cc1ccccc1S(=O)(=O)N(C)C[C@@H]1Oc2ccc(NC(=O)Nc3cccc(C(F)(F)F)c3)cc2CC(=O)N([C@@H](C)CO)C[C@@H]1C,inactive
6,O=C(CN1C(=O)COCC1=O)N1CCOCC1,inactive
7,C[C@H](CO)N1C[C@H](C)[C@@H](CN(C)C(=O)Nc2ccc(C(F)(F)F)cc2)OCCCC[C@H](C)Oc2ccc(NC(=O)Nc3ccccc3)cc2C1=O,inactive
8,C[C@@H]1CCCCO[C@@H](CN(C)Cc2ccc(Cl)c(Cl)c2)[C@H](C)CN([C@@H](C)CO)C(=O)c2cc(NC(=O)CCC(F)(F)F)ccc2O1,inactive
9,C[C@@H]1CCCCO[C@H](CN(C)C(=O)Cc2ccccc2)[C@H](C)CN([C@@H](C)CO)C(=O)c2cc(NC(=O)c3ccccc3)ccc2O1,inactive
10,NCC[C@H]1CC[C@H](NC(=O)C2CCC2)[C@@H](CO)O1,inactive
11,C[C@@H]1CN([C@H](C)CO)C(=O)c2cccc(NC(=O)Nc3ccc(C(F)(F)F)cc3)c2O[C@@H]1CN(C)C(=O)Nc1ccccc1,active
12,C[C@@H]1CN([C@H](C)CO)C(=O)CCCn2nncc2CO[C@H]1CN(C)S(=O)(=O)c1ccc(Oc2ccccc2)cc1,inactive
13,CN(C)CC(=O)N[C@@H]1CC[C@H](CCNC(=O)C2CC2)O[C@@H]1CO,inactive
14,O=C(CCCCCNC(=O)OCCCCO[C@@H]1C[C@H](C2CCCCC2)C=C(C(=O)N2CCOCC2)O1)NO,inactive
15,CN(C)c1ccsc1C(=O)NN,inactive
16,C[C@H](CO)N1C[C@H](C)[C@H](CN(C)Cc2ccc3c(c2)OCCN3C)OCc2ccccc2-c2c(n(C)c3ccccc23)C1=O,inactive
17,CC(C)N1CC=C[C@@]23O[C@@H]4C=CCOC(=O)[C@@H]4[C@H]2C(=O)N(CCCCCO)[C@@H]3C1=O,inactive
18,C[C@H]1CN([C@@H](C)CO)C(=O)Cc2cc(NC(=O)c3ccncc3)ccc2O[C@@H]1CN(C)Cc1ccc(Oc2ccccc2)cc1,inactive
19,Cc1coc2c1C(=O)C(=O)c1c-2ccc2c1CCCC2(C)C,active
20,CN1C=C(C(=O)OCCS(C)(=O)=O)C(C(=O)OCCS(C)(=O)=O)=CC(CCCO)=C[C@@H]1C1CC1,inactive
21,CN(C)Cc1cn(CC[C@H]2CC[C@H](NS(=O)(=O)c3ccccc3)[C@H](CO)O2)nn1,inactive
22,CC(C)(Sc1cc(C(C)(C)C)c(O)c(C(C)(C)C)c1)Sc1cc(C(C)(C)C)c(OC(=O)CCC(=O)O)c(C(C)(C)C)c1,inactive
23,COCCOC(=O)N1C(=O)[C@@]2(c3cc(C#CCC(C(=O)OC)C(=O)OC)ccc31)[C@H](C(=O)N1CCCCCCC1)[C@H]1C(=O)O[C@H](c3ccccc3)[C@H](c3ccccc3)N1[C@@H]2c1ccc(OCCO)cc1,inactive
24,O=C(Cc1ccncc1)Nc1ccc2c(c1)[C@@H]1C[C@H](CC(=O)N3CCc4ccccc4C3)O[C@H](CO)[C@@H]1O2,inactive
25,CC(C)NC(=O)Nc1ccc2c(c1)C(=O)N([C@@H](C)CO)C[C@@H](C)[C@@H](CN(C)Cc1ccc(C(F)(F)F)cc1)OCCCC[C@H](C)O2,inactive
26,CC(=O)OC[C@H]1O[C@@H](NC(N)=O)[C@H](OC(C)=O)[C@@H](OC(C)=O)[C@@H]1OC(C)=O,inactive

row,SMILES,cytotoxicity call
1,C[C@H]1CN([C@@H](C)CO)C(=O)Cc2cc(NS(=O)(=O)c3cccs3)ccc2O[C@H]1CN(C)Cc1ccc(Cl)c(Cl)c1,active
2,C[C@H](CO)N1C[C@H](C)[C@H](CN(C)C(=O)c2ccc(N3CCN(C)CC3)cc2)OCc2cnnn2CCCC1=O,inactive
3,COc1ccccc1S(=O)(=O)N(C)C[C@@H]1Oc2cc(C#CCC(C)C)ccc2S(=O)(=O)N([C@H](C)CO)C[C@@H]1C,active
4,C[C@@H]1CCCCO[C@@H](CN(C)Cc2ccccc2)[C@@H](C)CN([C@@H](C)CO)C(=O)c2cc(NC(=O)Nc3cccc4ccccc34)ccc2O1,inactive
5,COC(=O)[C@]12CCC(C)(C)C[C@H]1[C@H]1C(=O)C=C3[C@@]4(C)C=C(C#N)C(=O)C(C)(C)[C@@H]4CC[C@@]3(C)[C@]1(C)CC2,active
6,C[C@H]1CN([C@@H](C)CO)C(=O)c2c(c3ccccc3n2C)-c2ccccc2CO[C@@H]1CN(C)C(=O)Nc1ccccc1C(F)(F)F,inactive
7,C/C=C(/C)C(=O)O[C@H]1[C@@H](OC(C)=O)[C@@]2(CO)[C@@H](O)C[C@@]3(C)C(=CC[C@H]4[C@@]5(C)CC[C@@H](O[C@H]6O[C@H](C(=O)O)[C@@H](O[C@H]7O[C@@H](CO)[C@@H](O)[C@@H](O)[C@@H]7O)[C@@H](O)[C@@H]6O[C@H]6O[C@@H](CO)[C@@H](O)[C@@H](O)[C@@H]6O)[C@@](C)(CO)[C@@H]5CC[C@]43C)[C@@H]2CC1(C)C,active
8,C[C@H]1CN([C@@H](C)CO)C(=O)c2cccc(NS(C)(=O)=O)c2O[C@@H]1CN(C)Cc1ccc(C(=O)O)cc1,inactive
9,CC12C=CC(=O)C=C1CCC1C2C(=O)CC2(C)C1CCC2(O)C(=O)CO (stereo unspecified),inactive
10,NCc1ccc(S(=O)(=O)N2CCOCC2)cc1,inactive
11,C[C@@H]1CN([C@@H](C)CO)C(=O)Cc2cc(NC(=O)CCCCCC(=O)Nc3ccccc3N)ccc2O[C@@H]1CN(C)Cc1ccc(-c2ccccc2)cc1,active
12,C[C@@H]1CN([C@@H](C)CO)C(=O)c2c(c3ccccc3n2C)-c2ccccc2CO[C@@H]1CN(C)Cc1ccc(C(F)(F)F)cc1,inactive
13,CC(C)NC(=O)Nc1ccc2c(c1)C(=O)N([C@H](C)CO)C[C@H](C)[C@H](CN(C)Cc1ccccc1)OCCCC[C@H](C)O2,inactive
14,CC[C@@H](C)[C@H]1O[C@@]2(CC[C@@H]1C)C[C@H]1C[C@@H](CC=C(C)[C@@H](O[C@H]3C[C@@H](OC)[C@@H](O[C@H]4C[C@@H](OC)[C@@H](O)[C@@H](C)O4)[C@@H](C)O3)[C@@H](C)C=CC=C3CO[C@H]4[C@@H](O)C(C)=C[C@@H](C(=O)O1)[C@]34O)O2.CO[C@H]1C[C@@H](O[C@@H]2[C@@H](OC)C[C@@H](O[C@@H]3C(C)=CC[C@@H]4C[C@@H](C[C@@]5(CC[C@@H](C)[C@H](C(C)C)O5)O4)OC(=O)[C@@H]4C=C(C)[C@H](O)[C@@H]5OCC(=CC=C[C@@H]3C)[C@@]45O)O[C@@H]2C)O[C@@H](C)[C@@H]1O,active
15,COc1ccc(NC(=O)Nc2ccc3c(c2)C(=O)N([C@@H](C)CO)C[C@@H](C)[C@H](CN(C)C(=O)Cc2ccccc2)OCCCC[C@@H](C)O3)cc1,inactive
16,C[C@H](CO)N1C[C@H](C)[C@H](CN(C)CC2CCCCC2)OCCCC[C@H](C)Oc2ccc(NC(=O)Cc3ccccc3)cc2C1=O,inactive
17,Cc1noc(C)c1S(=O)(=O)Nc1ccc2c(c1)CC(=O)N([C@H](C)CO)C[C@H](C)[C@H](CN(C)S(C)(=O)=O)O2,inactive
18,C[C@@H]1CCCCO[C@H](CN(C)S(=O)(=O)c2ccc(F)cc2)[C@@H](C)CN([C@H](C)CO)C(=O)c2cc(NC(=O)Nc3ccc(F)cc3)ccc2O1,inactive
19,COc1ccc(S(=O)(=O)N2C[C@@H](O)COC[C@H]3O[C@H](CC(=O)N[C@@H]4CCN(Cc5ccccc5)C4)CC[C@@H]32)cc1,inactive
20,COc1ccc(S(=O)(=O)Nc2ccc3c(c2)C(=O)N([C@H](C)CO)C[C@H](C)[C@H](CN(C)Cc2ccc(Cl)c(Cl)c2)O3)cc1,inactive
21,C[C@@H]1O[C@@H](O[C@H]2[C@H](O[C@H]3[C@H](O)[C@@H](O[C@@H]4O[C@H](CO)[C@@H](O[C@@H]5O[C@H](CO)[C@H](O)[C@H]5O)[C@H](O)[C@H]4O)[C@H](O[C@H]4CC[C@]5(C)[C@H]6CC[C@]78OC[C@@]9(CCC(C)(C)C[C@@H]97)[C@H](O)C[C@@]8(C)[C@]6(C)CC[C@H]5C4(C)C)O[C@@H]3C(=O)O)O[C@H](CO)[C@H](O)[C@@H]2O)[C@H](O)[C@H](O)[C@H]1O,inactive
22,CN(C)C(=O)COC[C@]12COC[C@H]1CN(S(C)(=O)=O)C2,inactive
23,C[C@]1(C(=O)NCC(F)(F)F)c2ccccc2C(=O)N(Cc2cc(C(F)(F)F)cc(C(F)(F)F)c2)[C@H]1c1ccc(CO)cc1,inactive
24,CCCC[P+](CCCC)(CCCC)Cc1ccc(NC(=O)[C@H](Cc2ccc3ccccc3c2)N/C(=N/C2CCCCC2)NC2CCCCC2)cc1,inactive
25,Cc1noc(C)c1NC(=O)N(C)C[C@@H]1Oc2c(NS(=O)(=O)c3cn(C)cn3)cccc2C(=O)N([C@H](C)CO)C[C@H]1C,inactive
